Inconclusive results are not listed. Activity calls are given as the source filed them. Unless noted, calls come from the whole dose curve; as a rule, active = well fitted curve in the direction sought with a large enough effect; inconclusive = small, poorly fitted or top-dose-only effect, or another doubt; inactive = no such curve, though single readings can be large; an effect the other way counts as inactive or inconclusive.
How the values were obtained:
[1] = biological target: Cytochrome P450 3A4 (Homo sapiens) (UniProt P08684); test: qHTS Assay for Inhibitors and Substrates of Cytochrome P450 3A4 (AID 884); note: % is set by controls: 0 for no effect and ±100 for the full control effect; nearly all actives have a fitted effect of over 50% in size
Chain of Cytochrome P450 3A4 (Homo sapiens) (P08684 whole entry, looked up): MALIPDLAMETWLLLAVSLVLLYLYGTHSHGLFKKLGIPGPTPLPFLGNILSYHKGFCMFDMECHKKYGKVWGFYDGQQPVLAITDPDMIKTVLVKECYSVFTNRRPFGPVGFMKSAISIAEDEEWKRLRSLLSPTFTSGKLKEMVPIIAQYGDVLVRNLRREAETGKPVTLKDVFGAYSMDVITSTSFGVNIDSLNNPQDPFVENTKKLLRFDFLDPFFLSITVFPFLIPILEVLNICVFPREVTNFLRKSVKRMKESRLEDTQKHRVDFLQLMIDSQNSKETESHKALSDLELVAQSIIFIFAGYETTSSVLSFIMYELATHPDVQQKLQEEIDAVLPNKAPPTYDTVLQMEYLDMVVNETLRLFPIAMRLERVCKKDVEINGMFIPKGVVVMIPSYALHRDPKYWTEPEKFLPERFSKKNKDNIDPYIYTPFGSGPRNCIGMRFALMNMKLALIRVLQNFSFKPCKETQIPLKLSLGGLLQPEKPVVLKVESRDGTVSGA
In short: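 Luminescent readout of luciferin produced by CYP3A4 (20 nM) dealkylation of Luciferin-PPXE, 25 uM (its KM). NADPH-driven reaction ran 60 min at RT after 10 min compound preincubation; data scaled to 57 uM ketoconazole as 100% inhibition.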

[2] = Confirmation and Secondary Assay for Modulators of Hemoglobin Beta Chain Splicing at IVS2 654 locus (AID 910);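 note: per-well total GFP intensity by laser scanning cytometry after 2-day treatment; % of control where 0% means no effect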
In short: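 HeLa cells stably carrying EGFP interrupted by mutant beta-globin IVS2-654 intron (CMV-driven) were treated with compound for 2 days at 37C; corrected splicing was scored as total peak GFP intensity per well (488 nm excitation, 500-520 nm emission).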

[3] = Confirmation and Secondary Assay for Modulators of Hemoglobin Beta Chain Splicing at IVS2 705 locus (AID 930);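 note: HeLa cells stably expressing the EGFP-705 splicing reporter; GFP fluorescence per well restored by corrected splicing of the IVS2-705 intron in EGFP; % of control where 0% means no effect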
In short: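 HeLa IVS2-705 EGFP reporter cells, 500/well, compound 2 d at 37C; correct splicing yields fluorescent EGFP. Control: 500 nM antisense PNA. Read-out: total peak GFP intensity.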

[4] = qHTS Assay for Lipid Storage Modulators (AID 1519; calls by dose curve; for activity change, negative = inhibition: % is set by controls: 0 for no effect and ±100 for the full control effect); details: Drosophila S3 cells, BODIPY lipid droplet/cell ratio, laser cytometry, cells loaded with oleic acid
In short: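 Cells seeded at 5,000 per well were treated with compounds over a concentration series and loaded with oleic acid (400 uM, as added). Lipid droplet fluorescence (488 nm excitation, 500-530 nm channel) was read by laser-scanning cytometry and normalized to 20 uM Triacsin C.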

[5] = biological target: ATP-dependent 6-phosphofructokinase (Trypanosoma brucei brucei) (UniProt O15648); test: qHTS Assay to Find Inhibitors of T. brucei phosphofructokinase: hit validation (AID 492961);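 note: luminescence reports ADP formed as PFK phosphorylates fructose-6-phosphate with ATP; % is set by controls: 0 for no effect and ±100 for the full control effect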
Chain of ATP-dependent 6-phosphofructokinase (Trypanosoma brucei brucei) (O15648 whole entry, looked up): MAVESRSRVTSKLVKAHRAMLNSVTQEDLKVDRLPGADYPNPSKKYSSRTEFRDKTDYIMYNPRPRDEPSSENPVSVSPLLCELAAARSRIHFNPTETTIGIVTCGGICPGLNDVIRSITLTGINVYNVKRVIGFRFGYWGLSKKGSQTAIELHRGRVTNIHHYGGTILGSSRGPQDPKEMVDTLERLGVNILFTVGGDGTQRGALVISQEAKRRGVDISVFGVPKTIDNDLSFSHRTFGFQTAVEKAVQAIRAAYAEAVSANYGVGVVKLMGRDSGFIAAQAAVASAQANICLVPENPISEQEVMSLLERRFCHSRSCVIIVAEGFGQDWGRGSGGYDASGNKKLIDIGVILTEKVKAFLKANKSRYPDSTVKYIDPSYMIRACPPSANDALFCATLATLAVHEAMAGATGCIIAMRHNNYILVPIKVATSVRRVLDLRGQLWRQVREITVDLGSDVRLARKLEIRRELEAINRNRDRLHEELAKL
In short: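 PFK 1.25 nM, F6P 0.5 mM, ATP 0.1 mM, MgCl2 5 mM, 0.1 M TEA pH 8.0, Tween20 0.01%, BSA 0.1%; 45 min RT. ADP-Glo two-step detection, luminescence. qHTS titration; curve fitting with curve-class categorization.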

[6] = biological target: Ubiquitin carboxyl-terminal hydrolase 1 (Homo sapiens) (UniProt O94782); test: Inhibitors of USP1/UAF1: Pilot qHTS (AID 504865);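 note: rhodamine fluorescence freed from ubiquitin-rhodamine substrate followed over time; top concentration of the series differs between compounds; % is set by controls: 0 for no effect and ±100 for the full control effect; nearly all actives have a fitted effect of over 35% in size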
Chain of Ubiquitin carboxyl-terminal hydrolase 1 (Homo sapiens) (O94782 whole entry, looked up): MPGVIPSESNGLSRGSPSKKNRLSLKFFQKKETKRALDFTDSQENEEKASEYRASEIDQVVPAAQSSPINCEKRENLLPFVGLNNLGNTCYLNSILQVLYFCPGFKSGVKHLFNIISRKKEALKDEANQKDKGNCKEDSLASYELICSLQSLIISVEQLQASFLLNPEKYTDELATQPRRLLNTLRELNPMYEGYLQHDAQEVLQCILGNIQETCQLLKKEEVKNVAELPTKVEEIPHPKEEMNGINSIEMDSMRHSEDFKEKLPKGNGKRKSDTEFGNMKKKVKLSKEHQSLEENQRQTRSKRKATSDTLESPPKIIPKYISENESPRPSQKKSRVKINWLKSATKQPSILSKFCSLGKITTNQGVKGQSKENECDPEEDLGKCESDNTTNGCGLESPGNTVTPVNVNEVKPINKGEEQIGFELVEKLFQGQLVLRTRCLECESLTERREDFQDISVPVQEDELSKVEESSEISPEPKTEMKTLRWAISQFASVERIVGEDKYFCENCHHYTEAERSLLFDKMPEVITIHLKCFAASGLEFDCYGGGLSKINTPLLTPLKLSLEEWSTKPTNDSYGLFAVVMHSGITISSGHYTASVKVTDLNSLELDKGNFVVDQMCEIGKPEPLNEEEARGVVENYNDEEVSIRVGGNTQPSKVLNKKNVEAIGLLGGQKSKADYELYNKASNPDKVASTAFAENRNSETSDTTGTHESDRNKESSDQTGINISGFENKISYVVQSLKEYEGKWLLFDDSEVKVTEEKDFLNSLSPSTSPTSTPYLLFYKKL
In short: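 USP1/UAF1 complex at 1 nM preincubated 15 min at room temperature with compound, then Ub-Rho substrate added at 150 nM final. Fluorescence (480/540 nm) read kinetically in 50 mM HEPES pH 7.8, 0.5 mM EDTA, 1 mM TCEP, 0.1 mg/ml BSA, 0.01% Tween-20.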

[7] = biological target: Luciferin 4-monooxygenase (Photinus pyralis) (UniProt P08659); test: Biochemical firefly luciferase enzyme assay for NPC (AID 624030);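 note: purified P. pyralis luciferase at 10 nM with luciferin and ATP substrate; 0% = DMSO and -100% = full luciferase inhibition by PTC124 control; nearly all actives have a fitted effect of over 70% in size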
Chain of Luciferin 4-monooxygenase (Photinus pyralis) (P08659 whole entry, looked up): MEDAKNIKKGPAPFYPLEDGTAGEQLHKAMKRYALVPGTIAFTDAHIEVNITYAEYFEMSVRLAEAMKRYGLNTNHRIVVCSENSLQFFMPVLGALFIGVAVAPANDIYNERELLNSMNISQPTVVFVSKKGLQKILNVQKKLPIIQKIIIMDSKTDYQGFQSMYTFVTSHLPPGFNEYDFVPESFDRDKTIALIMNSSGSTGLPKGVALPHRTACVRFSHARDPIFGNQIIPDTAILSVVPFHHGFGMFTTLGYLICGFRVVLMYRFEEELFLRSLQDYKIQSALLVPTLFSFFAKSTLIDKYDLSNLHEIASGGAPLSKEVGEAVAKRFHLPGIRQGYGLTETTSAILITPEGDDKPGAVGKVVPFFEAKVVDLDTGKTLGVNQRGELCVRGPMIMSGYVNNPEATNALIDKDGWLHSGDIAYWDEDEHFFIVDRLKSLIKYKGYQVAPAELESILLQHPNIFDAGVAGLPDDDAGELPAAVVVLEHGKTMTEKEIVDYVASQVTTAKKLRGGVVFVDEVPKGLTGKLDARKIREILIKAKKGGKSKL
In short: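 Counter-screen for direct inhibition of the luciferase enzyme by approved-drug library compounds, run at 10 nM enzyme in 50 mM Tris acetate (final). Luminescence was read within 5 min of enzyme-buffer addition and normalized to PTC124 versus DMSO (0%).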

[8] = S16 Schwann cell viability assay (CellTiter-Glo assay) (AID 624031);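 note: native untransfected S16 rat Schwann cells; cellular ATP luminescence as a viability measure; plate controls were DMSO-treated cells for no effect and cell-free wells for full effect; nearly all actives have a fitted effect of over 70% in size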
In short: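 Following overnight culture in 10% FBS DMEM, parental S16 rat Schwann cells are dosed for 24 h at 37 °C. Viability is read as CellTiter-Glo luminescence and expressed as % activity relative to DMSO (0%) and no-cell wells.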

[9] = S16 Schwann cell PMP22 intronic element firefly luciferase assay (AID 624032);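 note: plate controls were DMSO for no effect and PTC124 positive control mean for full effect; nearly all actives have a fitted effect of over 30% in size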
In short: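 Rat S16 Schwann cells stably carrying a PMP22 intronic element-driven Fluc reporter were seeded overnight, then exposed to compounds for 24 h at 37 °C. Luminescence was normalized to PTC124 (positive control) and DMSO (0% activity).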

[10] = NCATS anti-infectives library activity on HEK293 viability as a counter-qHTS vs the C. elegans viability qHTS (AID 1745854);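 note: potency is the fitted concentration of half-maximal effect; HEK293 cells exposed to compounds for 24 hr before the viability read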
In short: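 Counter-screen for cytotoxicity: HEK293, 24 hr, 37C, compounds up to 41.7 uM final (a dilution series, 1:5). Readout CellTiter-Glo luminescence, 10 min RT. Digitonin control, 83.3 uM final.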

[11] = NCATS anti-infectives library activity on the primary C. elegans qHTS viability assay (AID 1745855; calls by dose curve; note: potency is the fitted concentration of half-maximal effect)
In short: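 GFP read-out by 488 nm laser cytometry at day 0, 3 and 7, gated on object perimeter, area and peak intensity, scored viability of PE254-GFP-FLuc worms exposed to compound in S medium with bacterial capsules at 21 °C.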

[12] = qHTS profiling for inhibitors of Plasmodium falciparum proliferation (AID 504749); note: nearly all actives have a fitted effect of over 60% in size; note: potency is the fitted concentration of half-maximal effect;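 for activity, negative = inhibition: 0% = DMSO vehicle and full inhibition = artemisinin control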; details: P. falciparum in erythrocytes, SYBR Green DNA, 72 h, at 28.7 µM (top of the series)
In short: (§1)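 Quantitative HTS: compounds pinned into medium, infected erythrocytes added (0.3% parasitemia, 2.5% hematocrit), 72 h culture at 37 C under 5% CO2. Saponin/Triton lysis with SYBR Green I, overnight RT, then fluorescence read.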

7G8 = test: as above; details: P. falciparum in erythrocytes, SYBR Green DNA, 72 h; series mostly up to 12.8 µM
In short: as §1

AA1029 = test: as above; details: P. falciparum in erythrocytes, SYBR Green DNA, 72 h; series mostly up to 28.7 µM
In short: as §1

AS120 = test: as above; details: P. falciparum in erythrocytes, SYBR Green DNA, 72 h; series mostly up to 28.7 µM
In short: as §1

ATS95 = test: as above; details: P. falciparum in erythrocytes, SYBR Green DNA, 72 h; series mostly up to 28.7 µM
In short: as §1

C2A = test: as above; details: P. falciparum in erythrocytes, SYBR Green DNA, 72 h; series mostly up to 28.7 µM
In short: as §1

CP185 = test: as above; details: P. falciparum in erythrocytes, SYBR Green DNA, 72 h; series mostly up to 28.7 µM
In short: as §1

CP192 = test: as above; details: P. falciparum in erythrocytes, SYBR Green DNA, 72 h; series mostly up to 28.7 µM
In short: as §1

CP201 = test: as above; details: P. falciparum in erythrocytes, SYBR Green DNA, 72 h; series mostly up to 28.7 µM
In short: as §1

CP203 = test: as above; details: P. falciparum in erythrocytes, SYBR Green DNA, 72 h; series mostly up to 28.7 µM
In short: as §1

CP211 = test: as above; details: P. falciparum in erythrocytes, SYBR Green DNA, 72 h; series mostly up to 28.7 µM
In short: as §1

CP215 = test: as above; details: P. falciparum in erythrocytes, SYBR Green DNA, 72 h; series mostly up to 28.7 µM
In short: as §1

CP217 = test: as above; details: P. falciparum in erythrocytes, SYBR Green DNA, 72 h; series mostly up to 28.7 µM
In short: as §1

CP238 = test: as above; details: P. falciparum in erythrocytes, SYBR Green DNA, 72 h; series mostly up to 28.7 µM
In short: as §1

CP247 = test: as above; details: P. falciparum in erythrocytes, SYBR Green DNA, 72 h; series mostly up to 28.7 µM
In short: as §1

CP250 = test: as above; details: P. falciparum in erythrocytes, SYBR Green DNA, 72 h; series mostly up to 12.8 µM
In short: as §1

CP252 = test: as above; details: P. falciparum in erythrocytes, SYBR Green DNA, 72 h; series mostly up to 12.8 µM
In short: as §1

CP256 = test: as above; details: P. falciparum in erythrocytes, SYBR Green DNA, 72 h; series mostly up to 28.7 µM
In short: as §1

CP262 = test: as above; details: P. falciparum in erythrocytes, SYBR Green DNA, 72 h; series mostly up to 28.7 µM
In short: as §1

CP268 = test: as above; details: P. falciparum in erythrocytes, SYBR Green DNA, 72 h; series mostly up to 28.7 µM
In short: as §1

CP269 = test: as above; details: P. falciparum in erythrocytes, SYBR Green DNA, 72 h; series mostly up to 28.7 µM
In short: as §1

CP286 = test: as above; details: P. falciparum in erythrocytes, SYBR Green DNA, 72 h; series mostly up to 28.7 µM
In short: as §1

CP291 = test: as above; details: P. falciparum in erythrocytes, SYBR Green DNA, 72 h; series mostly up to 28.7 µM
In short: as §1

CP297 = test: as above; details: P. falciparum in erythrocytes, SYBR Green DNA, 72 h; series mostly up to 28.7 µM
In short: as §1

CP305 = test: as above; details: P. falciparum in erythrocytes, SYBR Green DNA, 72 h; series mostly up to 28.7 µM
In short: as §1

CP315 = test: as above; details: P. falciparum in erythrocytes, SYBR Green DNA, 72 h; series mostly up to 28.7 µM
In short: as §1

CP325 = test: as above; details: P. falciparum in erythrocytes, SYBR Green DNA, 72 h; series mostly up to 28.7 µM
In short: as §1

CP329 = test: as above; details: P. falciparum in erythrocytes, SYBR Green DNA, 72 h; series mostly up to 28.7 µM
In short: as §1

DIV17 = test: as above; details: P. falciparum in erythrocytes, SYBR Green DNA, 72 h; series mostly up to 28.7 µM
In short: as §1

DIV30 = test: as above; details: P. falciparum in erythrocytes, SYBR Green DNA, 72 h; series mostly up to 28.7 µM
In short: as §1

Dd2 = test: as above; details: P. falciparum in erythrocytes, SYBR Green DNA, 72 h; series mostly up to 28.7 µM
In short: as §1

FAB9 = test: as above; details: P. falciparum in erythrocytes, SYBR Green DNA, 72 h; series mostly up to 28.7 µM
In short: as §1

HB3 = test: as above; details: P. falciparum in erythrocytes, SYBR Green DNA, 72 h; series mostly up to 28.7 µM
In short: as §1

ICS = test: as above; details: P. falciparum in erythrocytes, SYBR Green DNA, 72 h; series mostly up to 28.7 µM
In short: as §1

JCK = test: as above; details: P. falciparum in erythrocytes, SYBR Green DNA, 72 h; series mostly up to 28.7 µM
In short: as §1

N140 = test: as above; details: P. falciparum in erythrocytes, SYBR Green DNA, 72 h; series mostly up to 28.7 µM
In short: as §1

P93_24 = test: as above; details: P. falciparum in erythrocytes, SYBR Green DNA, 72 h; series mostly up to 28.7 µM
In short: as §1

P94_40 = test: as above; details: P. falciparum in erythrocytes, SYBR Green DNA, 72 h; series mostly up to 28.7 µM
In short: as §1

PC15 = test: as above; details: P. falciparum in erythrocytes, SYBR Green DNA, 72 h; series mostly up to 28.7 µM
In short: as §1

SC27B = test: as above; details: P. falciparum in erythrocytes, SYBR Green DNA, 72 h; series mostly up to 28.7 µM
In short: as §1

TAB113 = test: as above; details: P. falciparum in erythrocytes, SYBR Green DNA, 72 h; series mostly up to 28.7 µM
In short: as §1

W2 = test: as above; details: P. falciparum in erythrocytes, SYBR Green DNA, 72 h; series mostly up to 12.8 µM
In short: as §1

CC(=O)OC1C[C@H](O[C@@H]2C(O)C[C@H](O[C@@H]3C(O)C[C@@H](OC4CC[C@]5(C)C(CCC6C5CC(O)[C@@]5(C)C(C7=CC(=O)OC7)CC[C@@]65O)C4)OC3C)OC2C)O[C@H](C)[C@H]1O[C@H]1OC(CO)C(O)C(O)C1O (stereo partly specified)
active: Potency [10] 0.199 µM | Potency [11] 8.16 µM | Potency (7G8) 8.91 µM | Potency (DIV17) 13.5 µM | Potency (HB3) 12.6 µM | Potency (ICS) 5.62 µM | Potency (P93_24) 12.6 µM | Potency (PC15) 5.01 µM | Potency (W2) 13.5 µM
inactive: Potency [1] | Potency [2] | Potency [3] | activity change, negative = inhibition ([4]; at 57.5 µM (top of the series)) 1.49% | Potency [5] | Potency [6] | Potency [7] | Potency [8] | Potency [9] | activity, negative = inhibition ([12]; parasite line A) -17.9% | activity, negative = inhibition ([12]; parasite line B) 17.8% | Potency (AA1029) | Potency (AS120) | Potency (ATS95) | Potency (C2A) | Potency (CP185) | Potency (CP192) | Potency (CP201) | Potency (CP203) | Potency (CP211) | Potency (CP215) | Potency (CP217) | Potency (CP238) | Potency (CP247) | Potency (CP250) | Potency (CP252) | Potency (CP256) | Potency (CP262) | Potency (CP268) | Potency (CP269) | Potency (CP286) | Potency (CP291) | Potency (CP297) | Potency (CP305) | Potency (CP315) | Potency (CP325) | Potency (CP329) | Potency (DIV30) | Potency (Dd2) | Potency (FAB9) | Potency (JCK) | Potency (N140) | Potency (P94_40) | Potency (SC27B) | Potency (TAB113)
24.4%: max response ([4]; measured here: lipid channel max response)
20.6%: max response ([4]; measured here: cell count channel max response)

— PubChem BioAssay (NCATS)
